Experimental findings from ChEMBL document CHEMBL1961873, “Compounds: GSK PKIS; Assays: Nanosyn kinase panel” (2012) are described below.

Test [1] has as its target Mitogen-activated protein kinase 3 (Homo sapiens) (UniProt P27361). The note with it: at 1 µM.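 Also: values are mean percent inhibition of MAPK3.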
The target of test [2] is SRSF protein kinase 3 (Homo sapiens) (UniProt Q9UPE1). The note with it: at 0.1 µM.
Test [3] shares this target. The note with it: at 1 µM.
In test [4] the target is Mitogen-activated protein kinase 14 (Homo sapiens) (UniProt Q16539). The note with it: at 0.1 µM.
Test [5] has the same target. The note with it: at 1 µM.
Test [6] concerns the target Mitogen-activated protein kinase 11 (Homo sapiens) (UniProt Q15759). The note with it: at 0.1 µM.
The target is the same in test [7]. The note with it: at 1 µM.
Test [8] has as its target T1, Mitogen-activated protein kinase 13 (Homo sapiens) (UniProt O15264).
T1 sequence (whole entry): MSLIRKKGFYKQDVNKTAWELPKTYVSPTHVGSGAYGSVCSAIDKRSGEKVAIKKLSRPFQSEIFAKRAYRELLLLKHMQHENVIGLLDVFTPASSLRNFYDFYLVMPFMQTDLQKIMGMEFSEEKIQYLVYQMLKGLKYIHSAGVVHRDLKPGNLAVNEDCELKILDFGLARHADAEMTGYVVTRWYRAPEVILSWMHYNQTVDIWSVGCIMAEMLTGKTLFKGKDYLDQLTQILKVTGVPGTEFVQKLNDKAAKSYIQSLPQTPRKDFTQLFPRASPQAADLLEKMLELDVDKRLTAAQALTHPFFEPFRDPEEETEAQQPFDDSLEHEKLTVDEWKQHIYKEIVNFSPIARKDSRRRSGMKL
The note with it: at 0.1 µM.

Test [9] concerns the target T1, Mitogen-activated protein kinase 13 (Homo sapiens). The note with it: at 1 µM.
For test [10], the target named is T2, Mitogen-activated protein kinase 12 (Homo sapiens) (UniProt P53778).
T2 sequence (whole entry): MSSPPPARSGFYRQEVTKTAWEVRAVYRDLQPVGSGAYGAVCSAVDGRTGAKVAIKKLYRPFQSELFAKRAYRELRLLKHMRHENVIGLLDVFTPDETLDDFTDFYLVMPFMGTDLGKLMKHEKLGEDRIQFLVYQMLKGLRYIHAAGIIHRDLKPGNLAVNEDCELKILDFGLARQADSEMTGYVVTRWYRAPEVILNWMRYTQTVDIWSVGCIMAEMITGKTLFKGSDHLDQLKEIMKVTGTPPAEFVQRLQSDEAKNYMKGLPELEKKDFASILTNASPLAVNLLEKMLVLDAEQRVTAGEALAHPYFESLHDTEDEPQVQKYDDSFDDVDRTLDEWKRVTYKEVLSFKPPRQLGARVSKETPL
The note with it: at 0.1 µM.

Test [11] addresses T2, Mitogen-activated protein kinase 12 (Homo sapiens). The note with it: at 1 µM.
In test [12] the target is SRSF protein kinase 1 (Homo sapiens) (UniProt Q96SB4). The note with it: at 0.1 µM.
Test [13] has the same target. The note with it: at 1 µM.
The target in test [14] is Phosphatidylinositol 4,5-bisphosphate 3-kinase catalytic subunit alpha isoform (Homo sapiens) (UniProt P42336). The note with it: at 0.1 µM.
The target is the same in test [15]. The note with it: at 1 µM.
Test [16] has as its target T3, Phosphatidylinositol 4,5-bisphosphate 3-kinase catalytic subunit delta isoform (Homo sapiens) (UniProt O00329).
T3 sequence (whole entry): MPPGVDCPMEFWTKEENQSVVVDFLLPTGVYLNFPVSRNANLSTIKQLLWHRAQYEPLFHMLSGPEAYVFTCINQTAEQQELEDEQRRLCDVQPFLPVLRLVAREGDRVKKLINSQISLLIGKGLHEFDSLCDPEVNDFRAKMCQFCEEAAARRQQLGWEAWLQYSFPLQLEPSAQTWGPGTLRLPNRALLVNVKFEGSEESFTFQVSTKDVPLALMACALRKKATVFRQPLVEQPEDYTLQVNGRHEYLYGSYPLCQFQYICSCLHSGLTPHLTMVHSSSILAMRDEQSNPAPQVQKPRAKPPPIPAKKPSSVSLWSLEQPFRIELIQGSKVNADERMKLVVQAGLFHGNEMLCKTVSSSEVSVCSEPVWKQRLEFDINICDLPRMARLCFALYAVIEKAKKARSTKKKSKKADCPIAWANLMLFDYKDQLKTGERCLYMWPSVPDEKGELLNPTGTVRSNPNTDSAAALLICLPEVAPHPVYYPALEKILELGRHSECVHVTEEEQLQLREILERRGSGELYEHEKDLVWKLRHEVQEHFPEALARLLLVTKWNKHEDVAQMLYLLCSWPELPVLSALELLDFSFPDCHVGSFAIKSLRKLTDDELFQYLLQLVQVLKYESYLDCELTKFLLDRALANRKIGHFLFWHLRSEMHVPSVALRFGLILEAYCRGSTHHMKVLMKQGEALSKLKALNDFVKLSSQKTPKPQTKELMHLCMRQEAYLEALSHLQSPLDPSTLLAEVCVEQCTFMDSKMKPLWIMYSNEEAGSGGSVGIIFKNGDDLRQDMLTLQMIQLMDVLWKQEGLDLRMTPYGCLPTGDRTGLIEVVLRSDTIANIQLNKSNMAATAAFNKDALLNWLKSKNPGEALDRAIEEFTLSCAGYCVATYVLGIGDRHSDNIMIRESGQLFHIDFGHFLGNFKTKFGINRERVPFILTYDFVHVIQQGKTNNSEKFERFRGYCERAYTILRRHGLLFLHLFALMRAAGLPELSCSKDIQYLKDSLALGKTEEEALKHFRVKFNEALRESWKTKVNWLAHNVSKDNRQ
The note with it: at 0.1 µM.

Test [17] deals with T3, Phosphatidylinositol 4,5-bisphosphate 3-kinase catalytic subunit delta isoform (Homo sapiens). The note with it: at 1 µM.
The target in test [18] is Phosphatidylinositol 4-kinase beta (Homo sapiens) (UniProt Q9UBF8). The note with it: at 0.1 µM.
For test [19] the target is unchanged. The note with it: at 1 µM.
The target of test [20] is Sphingosine kinase 1 (Homo sapiens) (UniProt Q9NYA1). The note with it: at 0.1 µM.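 Also: mean percent inhibition of SPHK1 activity, measured within the GSK PKIS screening panel.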
Chain of Sphingosine kinase 1 (Homo sapiens) (Q9NYA1 whole entry): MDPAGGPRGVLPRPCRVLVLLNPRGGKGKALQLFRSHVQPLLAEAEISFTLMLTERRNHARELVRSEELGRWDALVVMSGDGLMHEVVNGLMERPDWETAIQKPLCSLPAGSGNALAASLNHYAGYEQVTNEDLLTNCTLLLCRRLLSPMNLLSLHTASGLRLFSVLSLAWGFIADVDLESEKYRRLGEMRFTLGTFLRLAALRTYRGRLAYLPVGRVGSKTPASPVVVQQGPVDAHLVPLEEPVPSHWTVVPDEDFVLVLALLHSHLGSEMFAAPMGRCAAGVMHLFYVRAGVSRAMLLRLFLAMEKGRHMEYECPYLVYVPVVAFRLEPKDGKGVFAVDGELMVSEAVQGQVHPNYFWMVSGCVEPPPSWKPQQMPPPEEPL

Chain of Mitogen-activated protein kinase 3 (Homo sapiens) (P27361 whole entry): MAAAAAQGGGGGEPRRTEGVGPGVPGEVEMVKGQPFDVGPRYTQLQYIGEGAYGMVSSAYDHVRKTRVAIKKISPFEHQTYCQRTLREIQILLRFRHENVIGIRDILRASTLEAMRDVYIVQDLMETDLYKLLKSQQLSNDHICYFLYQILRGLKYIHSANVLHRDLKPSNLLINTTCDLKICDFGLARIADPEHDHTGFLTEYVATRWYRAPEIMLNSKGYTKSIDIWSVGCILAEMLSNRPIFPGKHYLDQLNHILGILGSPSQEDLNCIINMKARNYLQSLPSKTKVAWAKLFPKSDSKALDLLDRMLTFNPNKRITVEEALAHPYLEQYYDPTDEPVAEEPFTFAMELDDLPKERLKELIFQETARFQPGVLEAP
Chain of Phosphatidylinositol 4-kinase beta (Homo sapiens) (Q9UBF8 2-816 limits assumed): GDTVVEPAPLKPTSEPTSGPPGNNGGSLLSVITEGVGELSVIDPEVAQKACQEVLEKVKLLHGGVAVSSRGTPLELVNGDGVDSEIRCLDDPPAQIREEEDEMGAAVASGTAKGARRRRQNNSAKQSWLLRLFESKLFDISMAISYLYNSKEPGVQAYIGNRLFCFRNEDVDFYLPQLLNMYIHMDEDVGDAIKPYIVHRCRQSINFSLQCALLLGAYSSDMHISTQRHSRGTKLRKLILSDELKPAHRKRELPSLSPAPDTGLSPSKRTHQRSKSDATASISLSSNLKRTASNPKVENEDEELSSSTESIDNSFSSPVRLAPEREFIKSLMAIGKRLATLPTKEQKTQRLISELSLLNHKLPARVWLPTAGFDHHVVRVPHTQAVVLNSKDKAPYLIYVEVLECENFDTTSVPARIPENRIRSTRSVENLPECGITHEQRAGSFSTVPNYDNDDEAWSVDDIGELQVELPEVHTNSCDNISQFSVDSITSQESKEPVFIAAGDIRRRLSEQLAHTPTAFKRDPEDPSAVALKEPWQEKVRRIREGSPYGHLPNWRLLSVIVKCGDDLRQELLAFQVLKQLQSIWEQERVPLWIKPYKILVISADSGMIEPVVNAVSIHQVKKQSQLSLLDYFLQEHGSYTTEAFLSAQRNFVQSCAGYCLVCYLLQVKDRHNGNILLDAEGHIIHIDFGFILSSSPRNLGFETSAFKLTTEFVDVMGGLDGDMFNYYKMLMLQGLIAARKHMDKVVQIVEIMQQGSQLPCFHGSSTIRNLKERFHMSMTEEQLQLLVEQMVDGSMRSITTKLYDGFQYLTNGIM
Chain of Mitogen-activated protein kinase 14 (Homo sapiens) (Q16539 whole entry): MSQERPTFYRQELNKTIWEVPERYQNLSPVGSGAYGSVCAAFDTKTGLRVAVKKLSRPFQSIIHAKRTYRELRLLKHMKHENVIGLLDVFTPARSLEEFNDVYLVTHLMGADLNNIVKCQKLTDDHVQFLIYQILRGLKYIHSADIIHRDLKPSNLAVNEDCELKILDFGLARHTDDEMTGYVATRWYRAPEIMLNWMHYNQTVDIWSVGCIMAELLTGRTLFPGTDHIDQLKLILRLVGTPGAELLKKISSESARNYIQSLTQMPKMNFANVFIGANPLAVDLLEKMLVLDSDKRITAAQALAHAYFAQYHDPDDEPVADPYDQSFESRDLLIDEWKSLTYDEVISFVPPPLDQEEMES
Chain of Phosphatidylinositol 4,5-bisphosphate 3-kinase catalytic subunit alpha isoform (Homo sapiens) (P42336 whole entry, canonical isoform): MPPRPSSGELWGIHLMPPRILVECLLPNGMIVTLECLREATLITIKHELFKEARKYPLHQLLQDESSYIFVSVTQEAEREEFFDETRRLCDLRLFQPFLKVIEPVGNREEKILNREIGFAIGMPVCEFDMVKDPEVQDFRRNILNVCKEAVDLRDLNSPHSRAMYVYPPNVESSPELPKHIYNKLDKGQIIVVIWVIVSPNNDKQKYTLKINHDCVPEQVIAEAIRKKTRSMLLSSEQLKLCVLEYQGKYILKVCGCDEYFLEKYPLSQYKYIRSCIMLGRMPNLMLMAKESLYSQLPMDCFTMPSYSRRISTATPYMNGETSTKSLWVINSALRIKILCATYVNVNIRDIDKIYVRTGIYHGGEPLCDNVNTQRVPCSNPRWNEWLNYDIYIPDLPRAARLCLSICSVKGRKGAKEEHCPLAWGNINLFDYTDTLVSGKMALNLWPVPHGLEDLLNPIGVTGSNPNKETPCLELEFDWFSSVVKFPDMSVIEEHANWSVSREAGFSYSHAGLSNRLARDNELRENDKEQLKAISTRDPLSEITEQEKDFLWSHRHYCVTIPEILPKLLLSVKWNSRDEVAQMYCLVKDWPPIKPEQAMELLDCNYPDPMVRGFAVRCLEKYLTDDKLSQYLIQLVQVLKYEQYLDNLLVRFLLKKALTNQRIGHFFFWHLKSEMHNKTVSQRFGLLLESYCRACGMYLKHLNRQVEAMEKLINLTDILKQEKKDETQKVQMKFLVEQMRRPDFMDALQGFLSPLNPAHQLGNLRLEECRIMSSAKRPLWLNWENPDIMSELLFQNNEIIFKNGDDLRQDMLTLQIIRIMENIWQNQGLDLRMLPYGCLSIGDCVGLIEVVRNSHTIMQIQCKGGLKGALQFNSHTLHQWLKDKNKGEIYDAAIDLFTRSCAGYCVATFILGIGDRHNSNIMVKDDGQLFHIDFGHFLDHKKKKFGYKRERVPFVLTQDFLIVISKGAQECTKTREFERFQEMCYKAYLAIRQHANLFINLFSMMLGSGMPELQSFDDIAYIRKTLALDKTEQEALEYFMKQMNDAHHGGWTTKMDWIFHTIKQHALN
Chain of SRSF protein kinase 3 (Homo sapiens) (Q9UPE1 whole entry): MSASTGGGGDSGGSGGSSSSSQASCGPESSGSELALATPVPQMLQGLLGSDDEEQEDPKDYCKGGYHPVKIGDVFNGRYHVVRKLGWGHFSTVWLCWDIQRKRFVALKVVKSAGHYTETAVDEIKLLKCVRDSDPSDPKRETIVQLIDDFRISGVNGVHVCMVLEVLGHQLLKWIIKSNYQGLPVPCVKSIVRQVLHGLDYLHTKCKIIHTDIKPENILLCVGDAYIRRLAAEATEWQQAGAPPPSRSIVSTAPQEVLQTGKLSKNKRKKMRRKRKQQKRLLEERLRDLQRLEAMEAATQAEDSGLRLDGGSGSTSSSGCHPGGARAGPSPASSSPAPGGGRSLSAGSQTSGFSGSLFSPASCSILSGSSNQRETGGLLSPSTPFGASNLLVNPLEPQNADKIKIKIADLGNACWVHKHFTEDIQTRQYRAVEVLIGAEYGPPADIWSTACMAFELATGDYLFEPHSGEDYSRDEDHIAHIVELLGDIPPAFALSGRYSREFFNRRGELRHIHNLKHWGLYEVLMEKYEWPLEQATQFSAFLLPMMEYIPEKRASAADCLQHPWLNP
Chain of Mitogen-activated protein kinase 11 (Homo sapiens) (Q15759 whole entry): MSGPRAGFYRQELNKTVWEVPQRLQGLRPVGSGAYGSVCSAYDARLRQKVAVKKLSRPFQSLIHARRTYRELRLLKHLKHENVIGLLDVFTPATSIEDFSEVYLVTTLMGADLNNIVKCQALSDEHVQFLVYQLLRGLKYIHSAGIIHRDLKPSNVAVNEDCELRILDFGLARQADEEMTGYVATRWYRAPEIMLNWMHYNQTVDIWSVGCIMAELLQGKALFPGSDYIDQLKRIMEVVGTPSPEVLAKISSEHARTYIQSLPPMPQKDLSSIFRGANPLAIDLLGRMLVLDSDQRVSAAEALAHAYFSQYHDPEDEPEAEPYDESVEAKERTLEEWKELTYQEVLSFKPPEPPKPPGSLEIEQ
Chain of SRSF protein kinase 1 (Homo sapiens) (Q96SB4 whole entry): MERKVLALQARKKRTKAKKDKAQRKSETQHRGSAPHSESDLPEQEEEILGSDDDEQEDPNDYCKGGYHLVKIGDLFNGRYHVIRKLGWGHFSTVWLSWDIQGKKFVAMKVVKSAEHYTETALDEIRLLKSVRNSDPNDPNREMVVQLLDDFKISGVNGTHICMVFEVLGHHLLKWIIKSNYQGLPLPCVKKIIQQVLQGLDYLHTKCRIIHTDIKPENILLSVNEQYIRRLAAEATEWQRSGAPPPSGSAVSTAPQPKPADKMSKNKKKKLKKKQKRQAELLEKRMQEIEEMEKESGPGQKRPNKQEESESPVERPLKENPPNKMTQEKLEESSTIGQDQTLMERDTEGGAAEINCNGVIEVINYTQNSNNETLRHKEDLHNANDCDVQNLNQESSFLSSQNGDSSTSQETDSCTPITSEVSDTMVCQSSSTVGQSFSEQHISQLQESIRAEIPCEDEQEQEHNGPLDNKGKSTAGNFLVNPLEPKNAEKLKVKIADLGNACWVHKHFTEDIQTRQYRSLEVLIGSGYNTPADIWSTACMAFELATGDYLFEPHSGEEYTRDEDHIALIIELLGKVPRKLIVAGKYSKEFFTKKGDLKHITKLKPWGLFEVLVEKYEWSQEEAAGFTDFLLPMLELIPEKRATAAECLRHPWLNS

With `O=C1Nc2ccc(-c3cccnc3)cc2C1=Cc1cc(Br)c(O)c(Br)c1`, the inhibition turned out to be 1.77% in test [1]; 1.44% in test [2]; 1.95% in test [3]; 5.87% in [4]; 7.67% in test [5]; 1.48% in test [6]. Further, the inhibition in [7] was 1.36%; in [8], 1.39%; in test [9] it was 3.3%; in test [10], 2.25%; in [11], 2.31%; in test [12], -1.92%. In addition, the inhibition in test [13] was -2.45%; in [14], 11.3%; in test [15] it was 55.5%; in [16], -8.03%; in test [17] it was -3.91%; in [18], 35.2%. The inhibition was determined as 77.7% in test [19] and 5.72% in test [20].

`NS(=O)(=O)c1ccc(NC=C2C(=O)Nc3ccc4ncsc4c32)cc1`: the inhibition was 28.1% in [1]; -0.67% in test [2]; -0.55% in test [3]; 5.49% in [4]; 18.7% in test [5]; 9.06% in test [6]. In addition, the inhibition is 27.3% in [7]; 1.67% in [8]; 9.03% in [9]; 1.56% in [10]; 5.67% in test [11]; -2.53% in [12]. In addition, the inhibition in test [13] is -1.62%; in [14] it was 3.58%; in test [15], 13.1%; in [16], 5.31%; in test [17], 27.3%; in [18], -1.46%. Besides, the figures for the inhibition in test [19] and in test [20] were 4.92% and 1.36%, respectively.

For the compound `N#Cc1cccc(Nc2nccc(-c3cnn4ncccc34)n2)c1`, the inhibition worked out at 35.8% in test [1]; 0.24% in test [2]; 3.11% in [3]; 3.74% in test [4]; 14.6% in test [5]; 3.01% in test [6]. In addition, the inhibition came out at 14% in test [7]; 12.9% in [8]; 47.1% in [9]; 4.57% in [10]; 26.4% in [11]; 0.8% in [12]. Moreover, the inhibition in test [13] was 23%; in test [14] it was 6.65%; in [15] it was 23.3%; in test [16] it was 3.45%; in test [17] it was 21.2%; in [18], -5.91%. For the same compound, the inhibition is 14.8% in test [19] and -0.07% in test [20].

Regarding `c1ccc(Cc2nc3ccc(Nc4ncnc5ccccc45)cc3[nH]2)cc1`, the inhibition in test [1] was 4.11%; in test [2], 0.5%; in test [3] it was -0.46%; in test [4] it was 6.98%; in test [5] it was 6.36%; in test [6], 2.73%. Moreover, the inhibition was 2.79% in test [7]; 4.91% in [8]; 5.18% in test [9]; 1.83% in test [10]; 0.6% in test [11]; -1.1% in test [12]. Further, the inhibition in test [13] is 1.41%; in [14], 3.03%; in test [15], 4.64%; in test [16], 1.66%; in test [17], 0.62%; in [18] it was -0.98%. The inhibition in test [19] was -1.72%; in test [20], 1.07%.

Turning to `COc1cccc(-n2ncc3c(N/N=C/c4ccc(S(C)(=O)=O)cc4)ncnc32)c1`, the inhibition in [1] was 1.55%; in test [2], -0.64%; in [3] it was 1%; in test [4], -3.8%; in test [5], 4.7%; in test [6], 0.81%. Further, the inhibition in test [7] is 1.99%; in test [8], 1.44%; in [9], 6.79%; in test [10], 2.12%; in [11] it was 2.32%; in test [12] it was -0.76%. The inhibition was 0.02% in test [13]; 1.3% in test [14]; 1.54% in test [15]; 1% in [16]; 2.43% in test [17]; -0.72% in test [18]. The figures for the inhibition in test [19] and in test [20] were -2.28% and -1.72%, respectively.

In the case of `C[C@@H](Oc1cc(-n2cnc3ccc(OCC4CCN(C)CC4)cc32)sc1C(N)=O)c1ccccc1C(F)(F)F`, the inhibition in test [1] was -0.11%; in test [2], 0.22%; in [3] it was 0.15%; in [4], -2.1%; in test [5], 1.86%; in [6], 1.51%. Moreover, the inhibition was 3.33% in test [7]; -2.92% in test [8]; -3.87% in test [9]; -1.88% in test [10]; -2.08% in test [11]; -0.56% in [12]. The inhibition was 1.16% in test [13]; -1.6% in [14]; 13.3% in test [15]; 2.19% in test [16]; 55.9% in test [17]; 6.54% in [18]. In addition, the inhibition worked out at 0.1% in test [19] and 0.59% in [20].

On to `Cc1cc(Cl)cc2c1NC(=O)C2=NNc1ccc(S(N)(=O)=O)cc1`, for which the inhibition in test [1] is 4.37%; in [2] it was 0.26%; in test [3], -0.13%; in test [4], -2.89%; in [5], 3.98%; in [6], 3.77%. For the same compound, the inhibition in test [7] was 7.2%; in [8], -1.04%; in [9], 1.98%; in test [10], 0.32%; in test [11] it was 2.01%; in test [12], -1.22%. The inhibition was 1.09% in [13]; 0.48% in [14]; 1.85% in test [15]; 0.72% in test [16]; 4.67% in test [17]; -5.44% in test [18]. Moreover, the inhibition was 3.24% in test [19] and 0.93% in test [20].
